Reference: PubChem BioAssay AID651926 (Vanderbilt Specialized Chemistry Center, 2012)
Calls of active or inactive are those of the source. No rule for the calls is given here.

Molecular target: Histone deacetylase 2 (Homo sapiens) (UniProt Q92769)
Assay: HDAC2 enzyme inhibition, profiling panel, selectivity assay for E-cadherin restoration project, biochemical, HDAC isoform panel (AID 651926)

Chain of Histone deacetylase 2 (Homo sapiens) (Q92769 whole entry, looked up, canonical isoform): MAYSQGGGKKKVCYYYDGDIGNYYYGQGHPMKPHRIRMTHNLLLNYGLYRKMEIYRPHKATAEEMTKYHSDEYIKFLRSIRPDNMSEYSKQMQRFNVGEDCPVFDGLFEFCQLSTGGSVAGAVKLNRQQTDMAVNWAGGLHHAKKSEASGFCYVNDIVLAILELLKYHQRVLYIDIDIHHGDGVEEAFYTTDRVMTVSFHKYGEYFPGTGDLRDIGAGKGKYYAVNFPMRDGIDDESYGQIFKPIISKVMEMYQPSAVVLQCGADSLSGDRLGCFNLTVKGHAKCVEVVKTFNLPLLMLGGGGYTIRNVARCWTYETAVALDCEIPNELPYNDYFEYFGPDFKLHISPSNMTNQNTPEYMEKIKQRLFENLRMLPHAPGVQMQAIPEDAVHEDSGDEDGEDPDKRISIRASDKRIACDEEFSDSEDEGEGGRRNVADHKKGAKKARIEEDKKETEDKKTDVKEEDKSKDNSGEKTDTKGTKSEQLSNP

In the case of O=C(NCCCNC(=O)c1ccc[nH]c1=O)c1cc(-c2ccccc2)on1, the outcome is reported as “inactive”.
